Measurements: PubChem BioAssay
Values joined by “and” are separate entries in the source; they are usually repeats but may differ in a detail not shown here. Identical values can stand only once. Active and inactive are the calls of the source.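 The calls were made as follows, unless noted: active = thallium flux through the channel raised or lowered by more than 3 SD from vehicle-only wells, actives on both sides; inactive = the rest.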

Key:
[1] = target: NAD(+) hydrolase SARM1 (Homo sapiens) (UniProt Q6SZW1); assay: blocking NAD cleavage by SARM1 SAM-TIR – cell lysate, NAD-Glo luminescence (AID 1508614;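 active = compound whose remaining NAD level is above about 45 nM, limit read from the data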;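 also: higher remaining NAD means stronger inhibition of SARM1 NADase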); settings: SAM-TIR HEK293T lysate NADase, at 1 µM, hits give high values
[2] = galactose survival enhancers in mitochondrial complex I cybrids – cell-based, galactose medium, ATP luminescence, primary screen (AID 1645843;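 active = z-score of at least 1.8 in each of two replicates, scored against plate mean and spread of sample wells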;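 also: positive z means more ATP and so rescue of galactose-driven cybrid death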); settings: complex I mutant cybrid cells, 72 h, hits give high values
[3] = tested on: F380Y; assay: BK channel mutant inhibitors and activators – cell-based, U2OS BacMam, thallium flux, beta subunits, selectivity assay, profiling panel (AID 1259406); settings: U2OS BacMam BK variants, at 30 µM;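 also: initial slope of Thallos dye fluorescence rise after thallium is added; log ratio against the mean of 0.3% DMSO vehicle wells on the same plate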
[4] = tested on: F380Y/beta1; assay: as above; settings: U2OS BacMam BK variants, at 30 µM
[5] = target: Mitogen-activated protein kinase 7 (Homo sapiens) (UniProt Q13164); assay: Gal4-ERK5 driven luciferase induction – cell-based, HTS, primary screen (AID 1508626;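 active = luciferase signal above three times the same-plate solvent-only control wells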;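 also: luciferase driven by Gal4-ERK5 fusion binding five Gal4 sites before minimal TATA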); settings: HeLa Gal4-ERK5 transactivation, 18 h, at 5 µM, hits give high values
Mitogen-activated protein kinase 7 (Homo sapiens), sequence (Q13164 whole entry, looked up, the tested form may be a part): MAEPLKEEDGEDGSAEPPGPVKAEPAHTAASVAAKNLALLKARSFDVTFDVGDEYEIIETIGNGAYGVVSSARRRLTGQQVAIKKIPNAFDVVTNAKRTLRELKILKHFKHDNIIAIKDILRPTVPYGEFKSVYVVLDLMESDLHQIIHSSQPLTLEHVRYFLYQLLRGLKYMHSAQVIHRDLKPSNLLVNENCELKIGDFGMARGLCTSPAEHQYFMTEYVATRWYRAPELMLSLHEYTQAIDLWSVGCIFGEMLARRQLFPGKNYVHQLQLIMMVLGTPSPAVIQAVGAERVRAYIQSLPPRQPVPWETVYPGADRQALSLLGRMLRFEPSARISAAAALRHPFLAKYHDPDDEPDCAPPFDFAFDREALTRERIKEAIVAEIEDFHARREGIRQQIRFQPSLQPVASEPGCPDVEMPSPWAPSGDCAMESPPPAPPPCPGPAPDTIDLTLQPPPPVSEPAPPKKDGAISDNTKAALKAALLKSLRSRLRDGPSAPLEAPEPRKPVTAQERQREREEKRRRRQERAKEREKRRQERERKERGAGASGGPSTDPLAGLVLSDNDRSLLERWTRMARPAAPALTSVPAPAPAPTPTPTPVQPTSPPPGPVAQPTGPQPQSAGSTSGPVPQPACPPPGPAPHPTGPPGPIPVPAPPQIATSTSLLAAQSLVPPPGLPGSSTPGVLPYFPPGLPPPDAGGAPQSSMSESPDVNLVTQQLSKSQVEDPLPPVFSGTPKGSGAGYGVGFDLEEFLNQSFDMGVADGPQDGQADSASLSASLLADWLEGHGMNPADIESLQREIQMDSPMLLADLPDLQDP

NAD(+) hydrolase SARM1 (Homo sapiens), sequence (Q6SZW1 whole entry, looked up): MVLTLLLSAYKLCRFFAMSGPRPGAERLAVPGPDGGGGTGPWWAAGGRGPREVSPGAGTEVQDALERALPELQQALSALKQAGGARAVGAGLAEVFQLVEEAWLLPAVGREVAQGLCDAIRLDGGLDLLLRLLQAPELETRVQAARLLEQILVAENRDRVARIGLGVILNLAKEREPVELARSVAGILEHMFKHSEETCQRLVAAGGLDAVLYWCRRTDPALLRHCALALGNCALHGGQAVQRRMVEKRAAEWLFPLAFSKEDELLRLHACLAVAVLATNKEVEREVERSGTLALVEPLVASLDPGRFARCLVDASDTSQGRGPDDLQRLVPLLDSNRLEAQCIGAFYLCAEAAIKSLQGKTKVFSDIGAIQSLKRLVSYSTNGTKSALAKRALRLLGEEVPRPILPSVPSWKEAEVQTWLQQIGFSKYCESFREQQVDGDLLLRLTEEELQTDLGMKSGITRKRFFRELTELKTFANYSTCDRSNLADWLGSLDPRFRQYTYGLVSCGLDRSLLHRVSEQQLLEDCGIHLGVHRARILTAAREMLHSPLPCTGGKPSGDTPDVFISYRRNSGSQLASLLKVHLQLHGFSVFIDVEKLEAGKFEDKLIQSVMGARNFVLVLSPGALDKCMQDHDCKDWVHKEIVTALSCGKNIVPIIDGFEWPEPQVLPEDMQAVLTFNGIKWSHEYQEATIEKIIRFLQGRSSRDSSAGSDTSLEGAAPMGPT

SMILES	remaining NAD [1]	z-score [2]	log fold change Tl+ flux [3]	log fold change Tl+ flux [4]	luciferase signal [5]
Nc1ccn([C@H]2CC[C@@H](CO)O2)c(=O)n1	10 nM (inactive)	0.025 (inactive) and 0.685 (inactive)	0.0263 (inactive)	0.0264 (inactive)	–
N#Cc1ccc(C(c2ccc(C#N)cc2)n2cncn2)cc1	10 nM (inactive)	0.515 (inactive) and 0.315 (inactive)	-0.0169 (inactive)	0.0204 (inactive)	–
CCN(CC)CC1CCCCN1CC(=O)N1c2ccccc2C(=O)Nc2cccnc21 (stereo unspecified)	–	0.18 (inactive) and -0.135 (inactive)	-0.00678 (inactive)	0.0276 (inactive)	–
NC(=O)OCC(COC(N)=O)c1ccccc1	–	0.13 (inactive) and 0.59 (inactive) and 0.445 (inactive)	-0.103 (inactive)	-0.0115 (inactive)	112 AU (inactive)
CCCN[C@H]1CCc2nc(N)sc2C1	–	0.97 (inactive)	0.0634 (inactive) and -0.0393 (inactive)	0.0248 (inactive)	–
COc1cc(C(=O)NS(=O)(=O)c2ccccc2C)ccc1Cc1cn(C)c2ccc(NC(=O)OC3CCCC3)cc12	–	1.64 (inactive) and 1.23 (inactive)	0.278 (active)	0.461 (active)	–
